About 79,000 compounds went through this panel and 15% of them were active in at least one assay; those are over-represented in the sample as a whole. A number with no mark means an inactive call. Activity calls are given as the source filed them. Cut-off read from the data, not from the text of the source: active = growth inhibition above about 70%; inactive = the rest.
Assay: NCI Yeast Anticancer Drug Screen. Data for the wt1 strain (AID 149);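 note: 0% = growth of vehicle-treated wt1 cultures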
Details: S. cerevisiae wt1 strain (SPY 50644) growth inhibition, hits give high values
Procedure: Growth inhibition of yeast strains with defined genetic alterations is measured as a screen for potential anti-cancer activity. Selected strains with alterations in DNA damage repair or cell cycle control were exposed to compounds and growth inhibition was measured relative to vehicle treated controls. The strain used in this assay is wt1

SMILES: CCOC(=O)c1cnc2cc(C(F)(F)F)ccc2c1N=[N+]=[N-]
- growth inhibition (at 1.2 µM): 3%
- growth inhibition (at 3.7 µM): 4%
- growth inhibition (at 11.0 µM): 8%
- growth inhibition (at 33.0 µM): 37%
- growth inhibition (at 100.0 µM): 87% (active)

SMILES: C=CCC1=C(C)C(OC(=O)/C=C/c2ccccc2)CC1=O (stereo not given)
- growth inhibition (at 1.2 µM): -2%
- growth inhibition (at 3.7 µM): -5%
- growth inhibition (at 11.0 µM): -5%
- growth inhibition (at 33.0 µM): -2%
- growth inhibition (at 100.0 µM): -3%

SMILES: CN(C)c1ccc(Sc2ccc3nc(N)nc(N)c3c2)cc1
- growth inhibition (at 1.2 µM): 15%
- growth inhibition (at 3.7 µM): 12%
- growth inhibition (at 11.0 µM): 10%
- growth inhibition (at 33.0 µM): -7%
- growth inhibition (at 100.0 µM): -5%

SMILES: Cc1cc(N=Nc2ccc(S(=O)(=O)[O-])cc2)cc(C(=O)[O-])c1[O-].NC1CCCCC1N.[Na+].[Pt+4]
- growth inhibition (at 1.2 µM): 3%
- growth inhibition (at 3.7 µM): 44%
- growth inhibition (at 11.0 µM): 98% (active)
- growth inhibition (at 33.0 µM): 98% (active)
- growth inhibition (at 100.0 µM): 98% (active)

SMILES: Cc1cc(I)ccc1N
- growth inhibition (at 1.2 µM): -8%
- growth inhibition (at 3.7 µM): 2%
- growth inhibition (at 11.0 µM): -8%
- growth inhibition (at 33.0 µM): 86% (active)
- growth inhibition (at 100.0 µM): 91% (active)

SMILES: CCN(CC)CC(O)c1ccc2ccc3ccccc3c2c1 (stereo not given)
- growth inhibition (at 1.2 µM): 4%
- growth inhibition (at 3.7 µM): 10%
- growth inhibition (at 11.0 µM): 18%
- growth inhibition (at 33.0 µM): 16%
- growth inhibition (at 100.0 µM): 19%

SMILES: O=C1C2CC[C@@H]3C(=O)C(Cl)(Cl)[C@@H]3CCC2C1(Cl)Cl (stereo not given in full)
- growth inhibition (at 1.2 µM): 0%
- growth inhibition (at 3.7 µM): 1%
- growth inhibition (at 11.0 µM): 2%
- growth inhibition (at 33.0 µM): 9%
- growth inhibition (at 100.0 µM): 12%

SMILES: O=C(NCCCNCCCNC(=O)c1cc(-c2ccccc2)nc2ccccc12)c1cc(-c2ccccc2)nc2ccccc12
- growth inhibition (at 1.2 µM): -1%
- growth inhibition (at 3.7 µM): -1%
- growth inhibition (at 11.0 µM): -3%
- growth inhibition (at 33.0 µM): -2%
- growth inhibition (at 100.0 µM): -5%
